Reference: PubChem BioAssay (NCATS)
Records with an inconclusive call do not appear. Entries that show only a call come without a potency. Activity calls are given as the source filed them. Calls come from the whole dose curve; as a rule, active = well fitted curve in the direction sought with a large enough effect; inconclusive = small, poorly fitted or top-dose-only effect, or another doubt; inactive = no such curve, though single readings can be large; an effect the other way counts as inactive or inconclusive. Residues, ends and D or L forms follow the SMILES beside them. *: point of attachment. Cbz = O=C(OCc1ccccc1)*

Experiments:
[1] = qHTS to identify inhibitors of the type 1 interferon - major histocompatibility complex class I in skeletal muscle: primary screen against the NCATS LOPAC collection (AID 1347405);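 note: human myoblasts with HiBiT tag on endogenous HLA-B stimulated by IFN-beta; lytic HiBiT luminescence reporting HLA-B protein level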; note: potency is the fitted concentration of half-maximal effect
Outline: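 HLA-B HiBiT myoblasts, IFN-b 4 ng/ml, dexamethasone-free medium; compounds 7-pt 1:4.3 titration, top 46 uM final; 24 h at 37 C; Nano-Glo HiBiT lytic reagent, 10 min RT, luminescence.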

[2] = qHTS for inhibitors of adenylyl cyclases using a fission yeast platform: a pilot screen against the NCATS LOPAC library (AID 1347410)
Outline: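 S. pombe CHP2027 (AC9-GNAS-PDE4D2) carrying a PKA-repressed fbp1-GFP reporter was exposed to LOPAC compounds (final up to 57 µM) for 18 h at 30C in the dark, in EMM with histidine, lysine and uracil; GFP gain-of-signal read by laser scanning cytometry.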

[3] = Validation qHTS assay for inhibitors of Activation Induced Cytidine Deaminase (AID): UDG Counterscreen signal (AID 1347427)
Outline: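 Fluorescence at 560 nm excitation, 665 nm emission reports UDG signal after 250 mM NaOH (2x) addition and 30 min. Enzymes (AID 1 uM, UDG 2 U/mL, at 4/3x) preincubated 10 min with compound, then 4 h with 4x 250 nM DJC20/DJC23 substrate at room temperature.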

[4] = qHTS to identify inhibitors of the type 1 interferon - major histocompatibility complex class I in skeletal muscle: primary screen against the NCATS Mechanism Interrogation Plate v5.0 (MIPE) Libary (AID 1347411); note: nearly all actives have a fitted effect of over 65% in size
Outline: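 HLA-B HiBit myoblasts, dexamethasone-free medium + 4 ng/ml IFN-b, 24 h compound, 11-pt 1:3 from 46 uM final. Readout: Nano-Glo HiBiT lytic luminescence after 10 min lysis, RT.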

| Compound | Potency [1] | outcome [2] | Potency [3] | outcome [4] |
| --- | --- | --- | --- | --- |
| COc1ccc(-c2cc3ncc(C)n3c(Nc3ncccc3C(N)=O)n2)cc1OC | 3.16 µM (active) | inactive | inactive |  |
| O=C(O)c1ccccc1Nc1ccccc1 | inactive |  | inactive |  |
| Cc1cc2c(cc1Cl)N(C(=O)Nc1ccnc3ccccc13)CC2 | inactive | inactive | inactive |  |
| CC(N)(C(=O)O)c1ccc(C(=O)O)cc1 (stereo not drawn) | inactive |  | inactive |  |
| N=C(N)SCCc1cnc[nH]1 | inactive | inactive | inactive |  |
| O=c1[nH]ccc2c(O)cccc12 | inactive |  | inactive |  |
| Cc1nc2n(c(=O)c1CCN1CCC(c3noc4cc(F)ccc34)CC1)CCCC2O (stereo not drawn) | inactive | inactive | inactive |  |
| O=c1onc2cnc3ccccc3n12 | inactive | inactive | inactive |  |
| CN(CC[C@@H](Oc1ccc(C(F)(F)F)cc1)c1ccccc1)CC(=O)O | inactive | inactive | inactive |  |
| COc1ccc2c(c1)c(CC(=O)O)c(C)n2Cc1ccc(Cl)cc1 | inactive | inactive | inactive |  |
| NC1(C(=O)O)CCc2cc(C(=O)O)ccc21 (stereo not drawn) | inactive | inactive | inactive |  |
| O=c1[nH]c2cc(Cl)ccc2c(O)c1-c1ccc(Oc2ccccc2)cc1 | 8.91 µM (active) | inactive | inactive |  |
| O=c1ccc2c(OCCCCc3ccccc3)c3ccoc3cc2o1 | inactive | inactive | inactive |  |
| N[C@@H](CS(=O)O)C(=O)O | inactive |  | inactive |  |
| CCCCCCC(=O)OC1CC(C)(C)NC(C)(C)C1 |  | inactive | inactive |  |
| COc1cc(/C=C(\C#N)C(=O)Nc2nnc(C(F)(F)F)s2)ccc1OCc1ccc(C(F)(F)F)cc1C(F)(F)F |  | inactive | inactive | inactive |
| Nc1nc2[nH]c(=O)cnc2c(=O)[nH]1 | inactive |  | inactive |  |
| NC(N)=[N+]1CCc2ccccc2C1 | inactive |  | inactive |  |
| O=C(N[C@@H](Cc1ccccc1)C(=O)CCl)OCc1ccccc1 |  | inactive | inactive |  |
| O=c1[nH]c(=O)c2nc3ccccc3nc2[nH]1 | inactive |  | inactive |  |
| CNc1cc(NS(=O)(=O)c2ccc(N)cc2)nc(NC)n1 | inactive |  | inactive |  |
| CCCCCCN(CCCCCC)C(=O)Cc1c(-c2ccc(F)cc2)[nH]c2ccccc12 | inactive |  | inactive |  |
| C=C1C(=O)O[C@@H]2[C@H]3O[C@]3(C)CCC=C(C)CC[C@@H]12 | 14.1 µM (active) |  | inactive |  |
| Nc1ncnc2c1c(-c1ccc(Oc3ccccc3)cc1)cn2C1CCCC1 |  | inactive | inactive |  |

| Compound | Potency [1] | outcome [2] | Potency [3] | outcome [4] |
| --- | --- | --- | --- | --- |
| CN1Cc2sccc2C(c2ccc(O)c(O)c2)C1 (stereo not drawn) | inactive |  | inactive |  |
| CN1CCC2(CCN3CCc4c(oc5ccccc45)C3C2)N(C)C1=O (stereo not drawn) | inactive |  | inactive |  |
| CC[N+](CC)(CC)CC(=O)Nc1c(C)cccc1C | inactive |  | inactive |  |
| O=C(O)c1cccnc1C(=O)O | inactive |  | inactive |  |
| O=C(O)C1=CCNCC1 | inactive |  | inactive |  |
| CCCc1c(-c2ccc(O)cc2)nn(-c2ccc(O)cc2)c1-c1ccc(O)cc1 | inactive |  | inactive |  |
| Nc1nc2c(cnn2CCc2ccccc2)c2nc(-c3ccco3)nn12 | inactive |  | inactive |  |
| NC1CONC1=O (stereo not drawn) | inactive |  | inactive |  |
| c1ccc2nc(C3=NCCN3)ccc2c1 | inactive |  | inactive |  |
| N[C@H]1CONC1=O | inactive |  | inactive |  |
| C/C(=C\c1ccc(C(=O)O)cc1)c1ccc2c(c1)C(C)(C)CCC2(C)C | inactive |  | inactive |  |
| CCCn1c(=O)c2[nH]c(C3CCCC3)nc2n(CCC)c1=O |  | inactive | inactive |  |
| N#C/C(=C\c1ccc(O)c(O)c1)C(=O)NCCCNC(=O)/C(C#N)=C/c1ccc(O)c(O)c1 |  | inactive | inactive |  |
| C[C@](Cc1ccc(O)c(O)c1)(NN)C(=O)O | inactive |  | inactive |  |
| CNc1ncnc2c1ncn2[C@H]1C[C@H](OP(=O)(O)O)[C@@H](COP(=O)(O)O)O1 | inactive |  | inactive |  |
| O=C(O)CCC(=O)N1CCCC1C(=O)O (stereo not drawn) | inactive |  | inactive |  |
| NC1(C(=O)O)CC1 | inactive |  | inactive |  |
| CCCCCCCC/C=C\CCCCCCCC(=O)NCCc1ccc(O)c(O)c1 |  | inactive | inactive |  |
| Brc1c(Br)c(Br)c2[nH]cnc2c1Br |  | inactive | inactive |  |
| C[C@H]1CC2C3CCC4=CC(=O)C=C[C@]4(C)[C@@]3(Cl)[C@@H](O)C[C@]2(C)[C@@]1(O)C(=O)CO (stereo partly drawn) | inactive |  | inactive |  |
| CCn1c(=O)[nH]c2cc(Cl)c(Cl)cc21 | 3.16 µM (active) |  | inactive |  |
| COC(=O)C(C)(N)Cc1ccc(O)cc1 (stereo not drawn) | inactive |  | inactive |  |
| Cc1cccc(C)c1OCC(N)C(C)C (stereo not drawn) | inactive |  | inactive |  |
| NCCCCN | inactive |  | inactive |  |

| Compound | Potency [1] | outcome [2] | Potency [3] | outcome [4] |
| --- | --- | --- | --- | --- |
| O=C(O)c1ccccc1Nc1cccc(OCc2ccc3ccccc3n2)c1 | inactive |  | inactive |  |
| O=C1OC(=O)C2C3CCC(O3)C12 (stereo not drawn) | inactive |  | inactive |  |
| CN1CCN(c2nc3cc(C(F)(F)F)ccc3n3cccc23)CC1 | inactive |  | inactive |  |
| NC1C=CC=C(C(=O)O)C1 (stereo not drawn) |  | inactive | inactive |  |
| O=S(=O)(c1cccc2c(Cl)cccc12)N1CCCNCC1 |  | inactive | inactive |  |
| Cc1cc(Cn2cnc3c2C[C@@H](C(=O)O)N(C(=O)C(c2ccccc2)c2ccccc2)C3)ccc1N |  | inactive | inactive |  |
| CC[C@@H]1Cc2cc(O)ccc2C2=C1c1ccc(O)cc1C[C@H]2CC |  | inactive | inactive |  |
| C#CC(N)CCC(=O)O (stereo not drawn) |  | inactive | inactive |  |
| NC(=Nc1ccccc1)NC(=O)c1nc(Cl)c(N)nc1N |  | inactive | inactive |  |
| Oc1ccc(/C=C/c2ccc(/C=C/c3ccc(O)cc3)c(Br)c2)cc1 |  | inactive | inactive |  |
| O=C(O)C1CCCNC1 (stereo not drawn) |  | inactive | inactive |  |
| CCCC[C@@]1(C2CCCC2)Cc2cc(OCC(=O)O)c(Cl)c(Cl)c2C1=O |  | inactive | inactive |  |
| CC#CCOC(=O)c1c(C)nc2sc3c(c2c1N)CCC(O)C3 (stereo not drawn) |  | inactive | inactive |  |
| COc1cc(CNC(=O)CCCCCCC(C)C)ccc1O |  | inactive | inactive |  |
| c1ccc(C2CN3CCSC3=N2)cc1 (stereo not drawn) |  | inactive | inactive |  |
| O=C1C2C=CC=CC2=NC(=S)N1CCN1CCC(=C(c2ccc(F)cc2)c2ccc(F)cc2)CC1 (stereo not drawn) |  | inactive | inactive |  |
| O=c1[nH]c(=S)[nH]c(-c2ccccc2)c1Cc1c(O)ccc2ccccc12 |  | inactive | inactive |  |
| NC[C@@H]1O[C@H](c2ccccc2)Cc2c1ccc(O)c2O |  | inactive | inactive |  |
| CC(C)(C)c1ccc(/C=C/C(=O)Nc2ccc3c(c2)OCCO3)cc1 |  | inactive | inactive |  |
| C=CCn1c(=O)c2c(nc(-c3ccc(S(=O)(=O)O)cc3)n2C)n(C)c1=O |  | inactive | inactive |  |
| COC(=O)C1=C(C)NC(C)=C([N+](=O)[O-])C1c1ccccc1C(F)(F)F (stereo not drawn) |  | inactive | inactive |  |
| O=c1cc(-c2ccccc2)[nH]c2nc(Cl)ccc12 |  | inactive | inactive |  |
| CNCCNS(=O)(=O)c1cccc2cnccc12 |  | inactive | inactive |  |
| C[C@@]1(C2CCCC2)Cc2cc(OCC(=O)O)c(Cl)c(Cl)c2C1=O |  | inactive | inactive |  |

| Compound | Potency [1] | outcome [2] | Potency [3] | outcome [4] |
| --- | --- | --- | --- | --- |
| CCN(CC)CCCCCCCCOC(=O)c1cc(OC)c(OC)c(OC)c1 |  | inactive | inactive |  |
| CCc1ccc2c(-c3cccc(Cl)c3)nc(=O)n(CC)c2n1 |  | inactive | inactive |  |
| CC(C)[C@H](NC(=O)OCc1ccccc1)C(=O)N[C@H](C=O)Cc1ccccc1 (Cbz-Val-Phe-aldehyde) |  | inactive | inactive |  |
| CCCn1c(=O)c(C)cn2nc(N)nc12 |  | inactive | inactive |  |
| N#Cc1cc([N+](=O)[O-])c2sc(C(N)=O)[n+]([O-])c2c1 |  | inactive | inactive |  |
| OC[C@H]1O[C@@H](n2cnc3cncnc32)[C@H](O)[C@@H]1O |  | inactive | inactive |  |
| Nc1nc2ccc(Cl)cc2c2nc(-c3ccco3)nn12 |  | inactive | inactive |  |
| Cc1ccccc1/C=C/C1=NCCN1 |  | inactive | inactive |  |
| COc1ccccc1N1CCN(CCCCN2C(=O)c3ccccc3C2=O)CC1 |  | inactive | inactive |  |
| C=C1C[C@@]23CC[C@H]4[C@@](C)(CCC[C@@]4(C)C(=O)OC4OC(CO)C(O)C(O)C4O)[C@@H]2CC[C@]1(OC1OC(CO)C(O)C(O)C1OC1OC(CO)C(O)C(O)C1O)C3 (stereo partly drawn) |  | inactive | inactive |  |
| CC(=O)N[C@@H](Cc1c[nH]c2ccccc12)C(=O)OCc1cc(C(F)(F)F)cc(C(F)(F)F)c1 |  | inactive | inactive |  |
| O=C1NC(=O)c2cc(Nc3ccccc3)c(Nc3ccccc3)cc21 |  | inactive | inactive |  |
| O=C1Nc2ccc(I)cc2/C1=C/c1cc(Br)c(O)c(Br)c1 |  | inactive | inactive |  |
| CC(=O)SC1CC2=CC(=O)CC[C@]2(C)C2CC[C@@]3(C)C(CC[C@@]34CCC(=O)O4)C12 (stereo partly drawn) |  | inactive | inactive |  |
| CN1CCCC1CCOC(C)(c1ccccc1)c1ccc(Cl)cc1 (stereo not drawn) |  | inactive | inactive |  |
| N#C/C(=C\c1ccc(O)c(O)c1)C(=O)NCCc1ccccc1 |  | inactive | inactive |  |
| CCCCCCCCCCC(C)(C)C(=O)Nc1c(OC)cc(OC)cc1OC |  | inactive | inactive |  |
| C=CC1(C)CC(=O)C2(O)C(C)(O1)C(OC(C)=O)C(O)C1C(C)(C)CCC(O)C12C (stereo not drawn) |  |  | inactive |  |
| CCC1(O)CC2CN(CCc3c([nH]c4ccccc34)[C@@](C(=O)OC)(c3cc4c(cc3OC)N(C)C3[C@]45CCN4CC=C[C@@](CC)([C@@H](OC(C)=O)[C@]3(O)C(=O)OC)[C@H]45)C2)C1 (stereo partly drawn) |  |  | inactive |  |
| C=CCNc1ncnc2ccc(Br)cc12 |  | inactive | inactive |  |
| C=CCN1CCc2c(cc(O)c(O)c2Br)[C@@H](c2ccccc2)C1 |  |  | inactive |  |
| NCC(O)C1CCCCCCC1 (stereo not drawn) |  | inactive | inactive |  |
| CCC1(O)CC2CN(CCc3c([nH]c4ccccc34)[C@@](C(=O)OC)(c3cc4c(cc3OC)N(C=O)C3[C@]45CCN4CC=C[C@@](CC)([C@@H](OC(C)=O)[C@]3(O)C(=O)OC)[C@H]45)C2)C1 (stereo partly drawn) |  |  | inactive |  |
| CCCCCCCCCCCCCCCCCCOC[C@H](COP(=O)([O-])OCC[N+](C)(C)C)OC |  |  | inactive |  |
